PubChem BioAssay (EPA / NIEHS)
The source made the active and inactive calls. How the source made its calls: active means hit-call score of the fitted dose curve at least 0.9, where 1 is the maximum; inactive means score below 0.9.

What was measured:
[1] = ATG_CRE_CIS: Attagene CIS-FACTORIAL HepG2 Assay for human cAMP Responsive Element (CRE) binding protein 3 (AID 2282926); details: HepG2 CRE cis-reporter, Attagene multiplexed mRNA; actives raise or lower the signal
How it was run: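 We dosed HepG2 cells bearing multiple cis-promoter reporter units for 24 h and measured reporter mRNA by RT-PCR with capillary electrophoresis detection. Bidirectional concentration-response fitting used DMSO as negative control.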

[2] = target: CCAAT/enhancer-binding protein beta (Homo sapiens) (UniProt P17676); assay: ATG_C_EBP_CIS: Attagene CIS-FACTORIAL HepG2 Assay for human CCAAT/Enhancer Binding Protein (C/EBP) beta (AID 2282927); details: HepG2 Attagene cis-factorial transcription factor reporter; actives raise or lower the signal
Chain of CCAAT/enhancer-binding protein beta (Homo sapiens) (P17676 whole entry, looked up): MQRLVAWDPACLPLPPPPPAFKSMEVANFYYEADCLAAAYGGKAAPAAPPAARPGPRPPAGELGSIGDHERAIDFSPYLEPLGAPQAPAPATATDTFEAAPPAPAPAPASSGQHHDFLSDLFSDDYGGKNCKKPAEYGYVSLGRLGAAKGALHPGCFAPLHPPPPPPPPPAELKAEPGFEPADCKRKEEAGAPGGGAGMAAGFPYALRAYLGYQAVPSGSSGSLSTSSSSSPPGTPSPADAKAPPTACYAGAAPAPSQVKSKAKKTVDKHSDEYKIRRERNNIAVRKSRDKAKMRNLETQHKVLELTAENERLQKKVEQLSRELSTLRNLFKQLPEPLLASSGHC
How it was run: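 Changes in reporter mRNA, rather than exogenous chimeric receptor activity, reflect native C/EBP signalling in transfected HepG2 cells dosed for 24 h; transcripts are detected by RT-PCR and capillary electrophoresis.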

[3] = ATG_CMV_CIS: Attagene CIS-FACTORIAL HepG2 Assay for human CMV (Internal Marker) (AID 2282928); details: HepG2 CMV promoter reporter, transcription factor profiling; actives raise or lower the signal;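 further: endpoint acts as a background internal control marker rather than a target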
How it was run: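 After transient transfection of HepG2 with reporter transcription units driven by cis-regulatory promoters, cells receive test chemical for 24 h. Labeled reporter amplicons, digested with HpaI, are sized and quantified by capillary electrophoresis against DMSO.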

[4] = ATG_DR4_LXR_CIS: Attagene CIS-FACTORIAL HepG2 Assay for human Liver X Receptor (LXR), DR4 submotif (AID 2282929); details: HepG2 Attagene DR4 cis-reporter, mRNA transcription; actives raise or lower the signal
How it was run: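 Cells were transfected with multiple reporter transcription units, exposed to chemicals for 24 hours, then lysed for RNA. Reporter mRNA induction was measured by RT-PCR with capillary electrophoresis detection and fitted in both directions relative to DMSO.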

[5] = target: Aryl hydrocarbon receptor (Homo sapiens) (UniProt P35869); assay: ATG_Ahr_CIS: Attagene CIS-FACTORIAL HepG2 Assay for human Aryl Hydrocarbon Receptor (Ahr) (AID 2282930); details: HepG2 AhR cis-factorial reporter transcription; actives raise or lower the signal
Chain of Aryl hydrocarbon receptor (Homo sapiens) (P35869 whole entry, looked up): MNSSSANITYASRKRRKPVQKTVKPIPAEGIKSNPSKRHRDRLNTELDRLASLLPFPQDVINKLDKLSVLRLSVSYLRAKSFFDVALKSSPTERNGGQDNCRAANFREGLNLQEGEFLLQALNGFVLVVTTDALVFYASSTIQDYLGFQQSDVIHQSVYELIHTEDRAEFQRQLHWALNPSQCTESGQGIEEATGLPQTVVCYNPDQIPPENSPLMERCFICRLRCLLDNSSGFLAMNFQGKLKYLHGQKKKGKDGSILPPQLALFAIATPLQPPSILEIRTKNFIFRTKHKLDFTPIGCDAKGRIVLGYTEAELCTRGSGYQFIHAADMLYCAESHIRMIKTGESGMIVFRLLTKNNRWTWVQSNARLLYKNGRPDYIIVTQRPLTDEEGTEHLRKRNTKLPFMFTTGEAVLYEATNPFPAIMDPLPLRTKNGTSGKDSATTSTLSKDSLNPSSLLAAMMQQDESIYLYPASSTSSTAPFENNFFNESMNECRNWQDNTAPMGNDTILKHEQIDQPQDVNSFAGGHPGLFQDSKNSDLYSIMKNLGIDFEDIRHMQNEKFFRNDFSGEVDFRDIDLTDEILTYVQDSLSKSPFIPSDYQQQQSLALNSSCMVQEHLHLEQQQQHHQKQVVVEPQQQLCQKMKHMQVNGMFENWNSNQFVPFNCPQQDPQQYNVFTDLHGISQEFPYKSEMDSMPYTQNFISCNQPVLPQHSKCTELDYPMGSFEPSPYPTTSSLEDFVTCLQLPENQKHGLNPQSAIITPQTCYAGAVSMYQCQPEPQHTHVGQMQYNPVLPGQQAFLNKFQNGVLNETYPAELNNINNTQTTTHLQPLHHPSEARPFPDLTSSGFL
How it was run: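 HepG2, transient MRTU (cis) transfection, 24 h exposure. RNA → cDNA → PCR → 6-FAM primer extension → HpaI 2 h 37 C → CE. Fit: bidirectional, DMSO baseline.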

[6] = ATG_AP_2_CIS: Attagene CIS-FACTORIAL HepG2 Assay for human Activator Protein 2 (AP-2) (AID 2282932); details: HepG2 AP-2 cis-reporter, Attagene transcription factor profiling; actives raise or lower the signal
How it was run: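 Step one: transient transfection of HepG2 with reporter transcription units. Step two: 24 h chemical exposure. Step three: RNA extraction, RT-PCR, labelled fragment analysis by capillary electrophoresis; DMSO serves as baseline.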

[7] = ATG_BRE_CIS: Attagene CIS-FACTORIAL HepG2 Assay for human Bone Morphogenetic Protein (BMP) Response Element (BRE) (AID 2282933); details: HepG2 BMP response element reporter, Attagene transcription factor profiling; actives raise or lower the signal
How it was run: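 Gain- or loss-of-signal was derived by bidirectional fitting against DMSO controls. The signal came from reporter mRNA, measured by RT-PCR and capillary electrophoresis, in HepG2 cells transiently carrying multiple reporter units and dosed for 24 h.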

[8] = target: Retinoic acid receptor alpha (Homo sapiens) (UniProt P10276); assay: ATG_DR5_RAR_CIS: Attagene CIS-FACTORIAL HepG2 Assay for human Retinoic Acid Receptor Alpha (RARE), DR5 submotif (AID 2282934); details: HepG2 Attagene cis-factorial RARE DR5 reporter, mRNA; actives raise or lower the signal;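 on AC50: reporter responds to endogenous RAR alpha beta and gamma in HepG2 not RARA alone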
Chain of Retinoic acid receptor alpha (Homo sapiens) (P10276 whole entry, looked up): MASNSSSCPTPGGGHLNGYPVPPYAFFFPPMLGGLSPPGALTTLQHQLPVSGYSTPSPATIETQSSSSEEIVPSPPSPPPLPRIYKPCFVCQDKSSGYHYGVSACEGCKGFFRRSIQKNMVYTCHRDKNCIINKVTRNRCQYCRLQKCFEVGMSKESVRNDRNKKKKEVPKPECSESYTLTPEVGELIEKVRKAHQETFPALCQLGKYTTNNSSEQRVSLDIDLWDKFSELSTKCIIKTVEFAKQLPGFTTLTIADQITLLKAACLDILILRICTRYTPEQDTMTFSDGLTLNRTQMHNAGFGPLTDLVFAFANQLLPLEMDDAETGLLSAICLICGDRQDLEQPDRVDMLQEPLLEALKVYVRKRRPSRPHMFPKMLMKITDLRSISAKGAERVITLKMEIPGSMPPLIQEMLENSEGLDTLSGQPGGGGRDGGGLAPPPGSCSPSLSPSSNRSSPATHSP
How it was run: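 HepG2, transient cis-reporter transfection, 24 h exposure. mRNA readout: RT-PCR, FAM label, HpaI cut, capillary electrophoresis. DMSO baseline, gain/loss fitting.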

[9] = target: Transcription factor E2F1 (Homo sapiens) (UniProt Q01094); assay: ATG_E2F_CIS: Attagene CIS-FACTORIAL HepG2 Assay for human E2F Transcription Factor 1 (AID 2282935); details: HepG2 Attagene cis-reporter, E2F reporter RNA transcripts; actives raise or lower the signal
Chain of Transcription factor E2F1 (Homo sapiens) (Q01094 whole entry, looked up): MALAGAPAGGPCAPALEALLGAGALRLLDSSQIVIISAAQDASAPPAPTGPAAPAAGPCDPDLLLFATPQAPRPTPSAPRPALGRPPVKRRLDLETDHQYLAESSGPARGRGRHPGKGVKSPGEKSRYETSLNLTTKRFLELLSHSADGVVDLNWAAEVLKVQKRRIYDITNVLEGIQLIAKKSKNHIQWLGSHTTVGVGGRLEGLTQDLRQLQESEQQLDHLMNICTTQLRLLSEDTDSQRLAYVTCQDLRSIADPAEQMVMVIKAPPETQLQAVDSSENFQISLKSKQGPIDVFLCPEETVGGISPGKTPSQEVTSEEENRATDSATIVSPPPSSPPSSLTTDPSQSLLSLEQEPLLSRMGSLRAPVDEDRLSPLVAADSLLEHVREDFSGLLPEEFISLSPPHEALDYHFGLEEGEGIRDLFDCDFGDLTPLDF
How it was run: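 Total RNA from 24 h-treated, reporter-transfected HepG2 cells undergoes DNase I treatment, oligo(dT) reverse transcription, PCR and 6-FAM primer extension before capillary electrophoresis.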

[10] = ATG_AP_1_CIS: Attagene CIS-FACTORIAL HepG2 Assay for human Activator Protein 1 (AP-1) (AID 2282931); details: HepG2 Attagene cis-factorial AP-1 reporter mRNA; actives raise or lower the signal
How it was run: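 Endogenous transcription-factor activity in human HepG2 liver cells is read through a cis-promoter reporter transcript, sampled 24 h after dosing. Detection uses RT-PCR with capillary electrophoresis; values come from bidirectional fitting relative to DMSO.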

Measured: AC50

CC(=O)C1(C)CC2=C(CCCC2(C)C)CC1C (stereo not drawn)
inactive: [1] | [2] | [7] | [9]
active: [3] 76.8 µM | [4] 179 µM | [5] 126 µM | [6] 76.1 µM | [8] 100 µM

CCCCOCC
inactive: [1] | [2] | [3] | [5] | [10] | [6] | [7] | [8] | [9]

Cc1c(OCC(F)(F)F)ccnc1CS(=O)c1nc2ccccc2[nH]1 (stereo not drawn)
active: [5] 1.28 µM | [7] 153 µM
inactive: [1] | [2] | [3] | [10] | [6] | [8] | [9]

CC(C)CCOC(=O)c1ccccc1
inactive: [1] | [2] | [3] | [5] | [10] | [6] | [7] | [8] | [9]

COc1ccc(N)c([N+](=O)[O-])c1
inactive: [1] | [2] | [3] | [4] | [5] | [6] | [7] | [8] | [9]

O=C(Nc1ccc2c(O)c(N=Nc3ccc(N=Nc4ccc(S(=O)(=O)O)cc4)cc3)c(S(=O)(=O)O)cc2c1)c1ccccc1
active: [7] 66.8 µM
inactive: [1] | [2] | [3] | [5] | [10] | [6] | [8] | [9]

Oc1c(Cl)cc(Cl)c(Cl)c1Cc1c(O)c(Cl)cc(Cl)c1Cl
inactive: [1] | [4] | [9]
active: [2] 0.561 µM | [3] 11.1 µM | [5] 5.86 µM | [6] 1.98 µM | [7] 5.37 µM | [8] 0.527 µM

CCCCN(CCCC)C(=O)N(CCCC)CCCC
inactive: [1] | [3] | [5] | [6] | [7] | [8] | [9]
active: [2] 44.5 µM | [10] 58.5 µM

CC1(C)C(=O)N(Cl)C(=O)N1Br
inactive: [1] | [2] | [3] | [4] | [5] | [6] | [7] | [8] | [9]

Nc1ccc(NCCO)c([N+](=O)[O-])c1
inactive: [1] | [2] | [3] | [4] | [6] | [7] | [8] | [9]
active: [5] 7.19 µM

CCN(CCN)c1cccc(C)c1
active: [5] 50 µM
inactive: [1] | [2] | [3] | [10] | [6] | [7] | [8] | [9]

Clc1cc(Cl)c(-c2c(Cl)c(Cl)cc(Cl)c2Cl)cc1Cl
inactive: [1] | [2] | [5] | [6] | [7] | [8] | [9]
active: [3] 30.4 µM | [4] 21.8 µM

CCN(CC)C(=O)N(CC)CC
inactive: [1] | [2] | [3] | [4] | [5] | [6] | [7] | [8] | [9]

C[Si](C)(C)O[Si](C)(C)C
inactive: [1] | [2] | [3] | [4] | [5] | [7] | [8] | [9]

CC(C)=CCCC(C)CC(=O)O (stereo not drawn)
inactive: [1] | [2] | [3] | [5] | [10] | [6] | [7] | [8] | [9]

Nc1c(S(=O)(=O)O)cc(Br)c2c1C(=O)c1ccccc1C2=O
inactive: [1] | [2] | [3] | [10] | [6] | [7] | [8] | [9]
active: [5] 9.82 µM

Cc1cc(=O)oc2cc(N(C)C)ccc12
inactive: [2] | [5] | [10] | [6] | [7] | [8] | [9]
active: [1] 54.1 µM | [3] 46.7 µM

COc1ccc(OC)c(N=Nc2c(O)ccc3ccccc23)c1
inactive: [1] | [2] | [3] | [4] | [6] | [7] | [8] | [9]
active: [5] 0.51 µM

CCCCC1(COC(=O)CCC(=O)O)C(=O)N(c2ccccc2)N(c2ccccc2)C1=O
inactive: [1] | [2] | [3] | [4] | [5] | [6] | [7] | [8] | [9]

CCC(C)S (stereo not drawn)
inactive: [1] | [2] | [3] | [5] | [10] | [6] | [7] | [8] | [9]

Nc1ccc2cc(S(=O)(=O)O)cc(O)c2c1N=Nc1ccccc1C(F)(F)F
inactive: [1] | [2] | [3] | [10] | [6] | [7] | [8] | [9]
active: [5] 12.6 µM

CCCCCCCCCCCCCC(=O)OCC(O)CO (stereo not drawn)
inactive: [1] | [2] | [3] | [5] | [10] | [7] | [8] | [9]

CCCCCCCCc1ccc(S(=O)(=O)O)cc1
active: [1] 19.7 µM | [9] 155 µM
inactive: [2] | [3] | [5] | [10] | [6] | [8]

CN(C)CCOC(C)(c1ccccc1)c1ccccn1 (stereo not drawn)
inactive: [1] | [2] | [3] | [5] | [10] | [6] | [8] | [9]

CC1(C)O[C@@H]2[C@@H](CO[C@@]3(COS(N)(=O)=O)OC(C)(C)O[C@@H]23)O1
inactive: [1] | [2] | [4] | [5] | [10] | [6] | [7] | [8] | [9]

c1ccc(CCc2ccccc2)cc1
inactive: [1] | [2] | [3] | [5] | [6] | [8] | [9]
